Screens as filed in PubChem.
CHX counter – counter-screen for Shiga toxin inhibitors: cycloheximide protein synthesis inhibition; cell reporter, cycloheximide protein synthesis inhibition counterscreen; max response, %; 300,000 compounds, 12% hits; AID 2314; in the data active = max response mostly above about 13%, no sharp cut-off; inactive = mostly below about 14%; also: read at 38.3 µM for the half of the compounds with a filed dose; 0% is about no effect
Shiga inhibitor – blocks Shiga toxin action in Vero cells. Vero cells, Shiga toxin protein synthesis inhibition reporter. inhibition, % at 38.7 µM. 290,000 compounds, 9.2% hits; in the data active = inhibition mostly above about 28%, no sharp cut-off; inactive = mostly below about 43%; also: 0% is about no effect
Sm TGR inh – inhibitors of Schistosoma mansoni thioredoxin glutathione reductase. Q962Y6. purified TGR, DTNB reduction, TNB absorbance 405 nm. Potency, µM (top dose mostly 114 µM), inactives show top-dose activity change, negative = inhibition, most hits filed as inhibitors. 360,000 compounds, 3% hits. AID 485364; active = well fitted inhibition curve with a large enough effect; inconclusive = small, poorly fitted or top-dose-only effect; inactive = no such curve, though single readings can be large or run the other way; also: potency is read from the fitted curve at half-maximal effect; % is scaled to controls: 0 for no effect and ±100 for the full control effect; nearly all actives have a fitted effect of over 60% in size
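First, TGR (20 nM dispensed) and NADPH were mixed with compound. Second, a 15 min room-temperature incubation followed. Third, further NADPH and then DTNB were added to start the reaction. Finally, TNB absorbance was monitored kinetically.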
FMDV antiviral – antivirals against foot and mouth disease virus; FMDV antiviral cell-based qHTS; Potency, µM (doses to about 57.9 µM), for inactives: at the highest dose activity change, negative = inhibition, usual class: inhibitors; 410,000 compounds, 1.2% hits; AID 1159524; calls by dose curve; tested in HEK293T cells; also: read-out not given here; potency is read from the fitted curve at half-maximal effect; % is scaled to controls: 0 for no effect and ±100 for the full control effect; nearly all actives have a fitted effect of over 45% in size
Numbers without * were called inactive; ? = inconclusive; . = not tested or not shown; + = active, no number. An excerpt weighted towards active compounds, which were near 12% of everything screened.

SMILES | CHX counter | Shiga inhibitor | Sm TGR inh | FMDV antiviral
O=C(Nc1ccc(Cl)cc1)Nc1cccnc1 | 37.2* | 55.4* | 3.2% | .
CC1CCCC(NC(=S)NC(=O)c2ccccc2Br)C1C (configuration not stated) | 9.1 | + | ? | -22.2%
Cc1nn2c(N)c(-c3ccccc3)cnc2c1-c1ccc(Cl)cc1 | 38.5* | 111.6* | -19.4% | 64.5%
CCc1cc2c(=O)c(-c3cscn3)coc2cc1O | 30.9* | 67.1* | 0.2% | 21.0%
O=C(Cn1c(=O)nc(-c2ccccc2)c2ccccc21)NCCc1ccccc1 | . | . | 2.5% | 6.4%
CCOC(=O)/C=C1/N(C)c2ccccc2C1(C)C | -1.4 | -8.3 | 0.0% | -9.1%
O=C(CS(=O)(=O)Cc1ccccc1)N1CCc2ccccc21 | 32.7* | 14.9 | 2.0% | 44.9%
COc1ccc(C(=O)CCN2CCN(c3ccccc3OC)CC2)cc1 | 3.7 | 6.2 | 0.562µM* | 0.0%
CCOC(=O)COC(=O)c1ccc(O)cc1 | 14.8 | 47.2 | 3.4% | 42.5%
CCN(CC)CCCNc1cc(C)nc2cc(-c3cccs3)nn12 | -2.1 | -8.7 | 11.7% | -7.3%
O=C(Nc1ccccc1C(F)(F)F)N1CCOc2ccc(Cl)cc21 | . | . | 1.1% | -3.6%
CCOc1ccc(OCC(=O)Nc2c(C(=O)Nc3ccc(C)cc3)oc3ccccc23)cc1 | . | . | -3.3% | 14.7%
CCOC(=O)N1CCN(C(=O)c2cc3c(s2)-c2ccccc2OC3)CC1 | 8.3 | 14.0 | -3.1% | -7.4%
C/C(CC(=O)Nc1ccc2c(c1)OCCO2)=N\NC(=O)Cc1ccccc1 | 1.7 | 8.6 | 7.7% | 12.1%
O=C(Nc1cn(-c2ccccc2)nc1-c1cccs1)c1ccco1 | 18.3* | 91.8* | -17.0% | -23.7%
Nc1ccccc1C(=O)/C=C/c1ccc2c(c1)OCO2 | 69.0* | 116.4* | 3.3% | -0.1%
COc1cc(/C=C/C(C)=O)cc(OC)c1OC | 3.3 | 16.5 | -16.0% | ?
CN(C)CCN(C(=O)c1ccc(N2C(=O)CCC2=O)cc1)c1nc2cc3c(cc2s1)OCO3 | 15.2 | 30.1 | 20µM* | -7.7%
CCN(CC(=O)Nc1ccc2c(c1)OCCO2)S(=O)(=O)c1ccccc1 | 23.9* | 37.2* | -21.4% | 36.9%
Cc1cccc(NC(=O)Cn2c(=O)n(CCC(=O)N3CCc4ccccc4C3)c(=O)c3ccccc32)c1 | . | . | 1.4% | 3.9%
O=C(O)c1ccc2nc(-c3ccccc3)sc2c1 | 20.2 | 22.9 | 2.0% | 2.51µM*
COc1ccc(C=C(C(C)=O)C(C)=O)cc1OC | -0.9 | 7.8 | ? | 28.2µM*
CCN(CC)CCNC(=O)c1sc2nc(C)cc(C)c2c1-n1cccc1 | . | . | -2.6% | 0.0%
Cc1cccc(NC(=O)C2COc3ccccc3O2)c1 (configuration not stated) | 42.9* | 72.1* | 3.5% | 59.7%
CCc1ccccc1NC(=O)c1cnc2sc(N3CCCC3)nn2c1=O | . | . | -6.6% | -0.1%
SMILES | CHX counter | Shiga inhibitor | Sm TGR inh | FMDV antiviral
COc1ccc(NC(=O)c2cccc(N3C(=O)C4C5C=CC(C5)C4C3=O)c2)cc1Cl (configuration not stated) | -1.4 | 13.9 | -14.3% | ?
COc1ccc(Cl)cc1NC(=O)C1COc2ccccc2O1 (configuration not stated) | 38.1* | 44.9* | 0.2% | 36.2%
CCOC(=O)C1=C(C)N=c2s/c(=C\c3ccc(OCC(=O)O)cc3)c(=O)n2C1c1ccc(OC(C)C)cc1 (configuration not stated) | 1.2 | 2.2 | 0.8% | 39.8µM*
COc1ccc(OC)c(NC(=O)Cn2c(=O)cc(-c3ccccc3)c3c(C)nn(C)c32)c1 | . | . | -6.4% | ?
CCCSc1oc(-c2ccco2)nc1S(=O)(=O)c1ccc(C)cc1 | -1.1 | -3.2 | -31.1% | 3.9%
COC(=O)c1ccc(C2OCC(C)(C)CO2)cc1 | 48.9* | 149.8* | 0.0% | 60.3%
Nc1c(N(Cc2ccco2)C(=O)COc2ccccc2Cl)c(=O)[nH]c(=O)n1Cc1ccccc1 | . | . | 50.1µM* | -1.9%
Cc1ccc(Sc2cc(C(=O)NCCCN(C)C)c3ccccc3n2)cc1 | -1.9 | -7.8 | 39.8µM* | -2.4%
c1csc(CNc2nc(CN3CCCC(c4nc5ccccc5o4)C3)nc3ccccc23)c1 (configuration not stated) | . | . | . | 7.6%
Cc1cccc(NC(=O)NNC(=O)c2ccccn2)c1 | . | . | . | 2.8%
CN1CCN(C(=O)/C=C/c2ccc(Cl)c(Cl)c2)CC1 | 36.7* | 29.8 | -0.1% | -6.6%
Cc1ccc(N2CCN(C(=O)c3cc(S(=O)(=O)N4CCCCC4)c[nH]3)CC2)c(C)c1 | . | . | 6.7% | -15.9%
O=C(CSc1nnc(-c2ccccc2Br)o1)N1CCOCC1 | 51.4* | 70.2* | -11.5% | 19.3%
CCOC(=O)C1=C(CN2CCN(c3cccc(OC)c3)CC2)NC(=O)NC1c1ccc(OC)cc1 (configuration not stated) | . | . | -2.8% | -22.0%
CCOC(=O)c1cc(CC)sc1N1C(=O)CC(Sc2ccccc2C(=O)O)C1=O (configuration not stated) | 6.7 | -2.2 | 14.1µM* | -8.8%
Cc1ccc(OCc2cc(C(=O)NC(C)Cc3cnccn3)no2)cc1C (configuration not stated) | 13.5 | 8.4 | -14.5% | -18.7%
Oc1c(C=C2N=c3ccccc3=N2)sc(=S)n1-c1ccc(F)cc1 | 0.3 | 13.1 | -2.0% | ?
CCCCCCOc1ccc(CN2CCN(CC)CC2)cc1 | 54.6* | 140.0* | -0.8% | -6.3%
CCN(CC)CCNC(=O)c1ccc2c(=O)n3nc(Nc4cccc(Cl)c4C)sc3nc2c1 | . | . | -7.5% | -0.9%
CN1Cc2cccnc2N(C)Cc2cc(Cl)ccc21 | -1.9 | -3.5 | 6.6% | ?
Nc1nonc1C(=O)N/N=C/c1ccc(-c2cccc(C(=O)O)c2)o1 | 29.3* | 50.8* | 7.5% | .
CC(=O)Nc1ccc(NC(=O)CCc2nc3cccnc3n2Cc2cccs2)cc1 | . | . | -16.7% | -9.5%
CC(=O)Nc1cccc(-c2cnc(NC(C)=O)cn2)c1 | . | . | . | 42.1%
CCN1Cc2cccc(C(=O)Nc3ccc(F)cc3)c2C1=O | . | . | -0.6% | -11.2%
Cc1ccc(C(=O)Nc2ccc(Cl)cc2C(=O)c2ccccc2)cc1 | . | . | . | 0.0%
O=C(OCCCN1CCCCC1)c1ccc(O)cc1 | 0.9 | -12.2 | 11.6% | -18.1%
CCC(=O)c1ccc(N2CCN(S(=O)(=O)c3ccccc3)CC2)c(F)c1 | 44.0* | -16.4 | 11.7% | -26.2%
